The values that follow come from PMC9838217, “Structure of SALL4 zinc finger domain reveals link between AT-rich DNA binding and Okihiro syndrome”.

What all share (experiment): HT-SELEX; high values mean tight binding
What all share (conditions): protein: recombinant; vector His6-GST; dsDNA, one strand shown

One experiment addresses T1, SALL4 ZFC4 WT (HT-SELEX) (Mus musculus, UniProt Q8BX22 870-940).
T1 sequence: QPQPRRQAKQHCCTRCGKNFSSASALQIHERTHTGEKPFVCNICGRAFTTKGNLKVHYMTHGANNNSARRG
An outline of the steps:
(§1)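 Binding signal is expressed as fold change in each canonical k-mer's read fraction over the initial random library. To obtain it, 1 µg of purified recombinant mouse SALL4 zinc finger cluster 4 (residues 870–940) was incubated for 10 min at room temperature with library DNA (1.5 µg first cycle, 200 ng later cycles) in 100 µl of 10 mM Tris–HCl pH 7.5, 50 mM NaCl, poly(dI-dC) and DTT. Ni2+ bead-captured complexes went through washing, PCR amplification and reselection for up to 6 cycles, in triplicate, before MiSeq sequencing and scanning for 6-mers.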

Experiment [1] addresses T2, SALL4 ZFC4 R900W (HT-SELEX) (Mus musculus, UniProt Q8BX22 870-940, R900W).
T2 sequence: T1 sequence with R31W
In short, it runs like this:
as §1

For experiment [2], the target named is T3, SALL4 ZFC4 G921D (HT-SELEX) (Mus musculus, UniProt Q8BX22 870-940, G921D).
T3 sequence: T1 sequence with G52D
An outline of the steps: as §1

Positions count from the first letter of the chain named.

For the sequence ACTTCC, the binding signal with SALL4 ZFC4 WT (HT-SELEX) was found to be 0.854 ± 0.0494 fold-change vs cycle 0; in experiment [1], 1.02 ± 0.0553 fold-change vs cycle 0; in experiment [2], 1.03 ± 0.0487 fold-change vs cycle 0.

As for ATATGA, the figures for the binding signal (in the experiment with SALL4 ZFC4 WT (HT-SELEX); in experiment [1]; in experiment [2]) were 3.11 ± 0.303 fold-change vs cycle 0, 2.07 ± 0.156 fold-change vs cycle 0 and 1.85 ± 0.196 fold-change vs cycle 0, respectively.

Take GCACAC: the values for the binding signal (in the experiment with SALL4 ZFC4 WT (HT-SELEX); in experiment [1]; in experiment [2]) were 0.35 ± 0.011 fold-change vs cycle 0, 0.453 ± 0.0146 fold-change vs cycle 0 and 0.583 ± 0.0993 fold-change vs cycle 0, respectively.

For the sequence GTTAAA, the binding signal with SALL4 ZFC4 WT (HT-SELEX) was 1.66 ± 0.0709 fold-change vs cycle 0; in experiment [1], 1.8 ± 0.123 fold-change vs cycle 0; in experiment [2] it was 1.61 ± 0.154 fold-change vs cycle 0.

On to CCTAAC, for which the binding signal with SALL4 ZFC4 WT (HT-SELEX) was 0.883 ± 0.0279 fold-change vs cycle 0; in experiment [1], 0.976 ± 0.0147 fold-change vs cycle 0; in experiment [2], 1 ± 0.0113 fold-change vs cycle 0.

As to AGTAGC, the binding signal with SALL4 ZFC4 WT (HT-SELEX) came out at 0.643 ± 0.0074 fold-change vs cycle 0; in experiment [1], 0.756 ± 0.0367 fold-change vs cycle 0; in experiment [2], 0.856 ± 0.0498 fold-change vs cycle 0.

In the case of ACTAGT, the binding signal came to 1.33 ± 0.0473 fold-change vs cycle 0 with SALL4 ZFC4 WT (HT-SELEX), 1.52 ± 0.0779 fold-change vs cycle 0 in experiment [1] and 1.37 ± 0.106 fold-change vs cycle 0 in experiment [2].

Regarding AACCAG, the binding signal was determined as 0.772 ± 0.0439 fold-change vs cycle 0 in the experiment with SALL4 ZFC4 WT (HT-SELEX), 0.91 ± 0.0252 fold-change vs cycle 0 in experiment [1] and 0.941 ± 0.0329 fold-change vs cycle 0 in experiment [2].

For CTAGAA, the binding signal with SALL4 ZFC4 WT (HT-SELEX) amounted to 1.25 ± 0.0695 fold-change vs cycle 0; in experiment [1], 1.37 ± 0.0276 fold-change vs cycle 0; in experiment [2] it was 1.3 ± 0.11 fold-change vs cycle 0.

With CACGAG, the binding signal with SALL4 ZFC4 WT (HT-SELEX) was found to be 0.41 ± 0.0151 fold-change vs cycle 0; in experiment [1], 0.496 ± 0.0211 fold-change vs cycle 0; in experiment [2], 0.599 ± 0.0729 fold-change vs cycle 0.

With GCTCAA, the binding signal turned out to be 0.548 ± 0.03 fold-change vs cycle 0 with SALL4 ZFC4 WT (HT-SELEX), 0.644 ± 0.0305 fold-change vs cycle 0 in experiment [1] and 0.763 ± 0.038 fold-change vs cycle 0 in experiment [2].

Turning to CACGAC, the binding signal is 0.303 ± 0.0099 fold-change vs cycle 0 with SALL4 ZFC4 WT (HT-SELEX), 0.381 ± 0.0158 fold-change vs cycle 0 in experiment [1] and 0.501 ± 0.0536 fold-change vs cycle 0 in experiment [2].

For CATCCC, the binding signal amounted to 0.525 ± 0.0193 fold-change vs cycle 0 with SALL4 ZFC4 WT (HT-SELEX), 0.59 ± 0.0178 fold-change vs cycle 0 in experiment [1] and 0.652 ± 0.049 fold-change vs cycle 0 in experiment [2].

Consider AGCTCA, for which the binding signal is 0.694 ± 0.0391 fold-change vs cycle 0 with SALL4 ZFC4 WT (HT-SELEX), 0.773 ± 0.0155 fold-change vs cycle 0 in experiment [1] and 0.872 ± 0.0134 fold-change vs cycle 0 in experiment [2].

In the case of AGAGTG, the binding signal in the experiment with SALL4 ZFC4 WT (HT-SELEX) amounted to 0.822 ± 0.0341 fold-change vs cycle 0; in experiment [1] it was 0.925 ± 0.0332 fold-change vs cycle 0; in experiment [2], 0.97 ± 0.0268 fold-change vs cycle 0.

Turning to GCAAGA, the binding signal came to 0.671 ± 0.0141 fold-change vs cycle 0 with SALL4 ZFC4 WT (HT-SELEX), 0.766 ± 0.0335 fold-change vs cycle 0 in experiment [1] and 0.825 ± 0.0528 fold-change vs cycle 0 in experiment [2].

Regarding TCCAAA, the binding signal with SALL4 ZFC4 WT (HT-SELEX) was found to be 1.1 ± 0.0395 fold-change vs cycle 0; in experiment [1], 1.19 ± 0.0233 fold-change vs cycle 0; in experiment [2], 1.17 ± 0.00926 fold-change vs cycle 0.

With ACACGG, the binding signal with SALL4 ZFC4 WT (HT-SELEX) stood at 0.354 ± 0.0115 fold-change vs cycle 0; in experiment [1], 0.455 ± 0.00764 fold-change vs cycle 0; in experiment [2] it was 0.548 ± 0.0679 fold-change vs cycle 0.

Consider AGGAAC, for which the binding signal in the experiment with SALL4 ZFC4 WT (HT-SELEX) was 0.86 ± 0.0507 fold-change vs cycle 0; in experiment [1], 1.02 ± 0.0591 fold-change vs cycle 0; in experiment [2] it was 1.04 ± 0.0533 fold-change vs cycle 0.

On to AAGCAC, for which the values for the binding signal (in the experiment with SALL4 ZFC4 WT (HT-SELEX); in experiment [1]; in experiment [2]) were 0.582 ± 0.0244 fold-change vs cycle 0, 0.678 ± 0.0144 fold-change vs cycle 0 and 0.796 ± 0.0229 fold-change vs cycle 0, respectively.

For CTGTAC, the binding signal in the experiment with SALL4 ZFC4 WT (HT-SELEX) amounted to 0.751 ± 0.0338 fold-change vs cycle 0; in experiment [1] it was 0.874 ± 0.0496 fold-change vs cycle 0; in experiment [2], 0.911 ± 0.0674 fold-change vs cycle 0.

ACAAGT: the binding signal with SALL4 ZFC4 WT (HT-SELEX) turned out to be 1.24 ± 0.0226 fold-change vs cycle 0; in experiment [1], 1.4 ± 0.0269 fold-change vs cycle 0; in experiment [2], 1.35 ± 0.0304 fold-change vs cycle 0.

Regarding ATGTTA, the figures for the binding signal (with SALL4 ZFC4 WT (HT-SELEX); in experiment [1]; in experiment [2]) were 2.16 ± 0.126 fold-change vs cycle 0, 2.08 ± 0.106 fold-change vs cycle 0 and 1.83 ± 0.212 fold-change vs cycle 0, respectively.

As to CTACTC, the binding signal in the experiment with SALL4 ZFC4 WT (HT-SELEX) came to 0.863 ± 0.0395 fold-change vs cycle 0; in experiment [1] it was 0.998 ± 0.0566 fold-change vs cycle 0; in experiment [2], 0.992 ± 0.0109 fold-change vs cycle 0.

On to CACTCA, for which the binding signal with SALL4 ZFC4 WT (HT-SELEX) worked out at 0.83 ± 0.0249 fold-change vs cycle 0; in experiment [1], 0.928 ± 0.0236 fold-change vs cycle 0; in experiment [2], 0.995 ± 0.0233 fold-change vs cycle 0.

For ATAATC, the binding signal with SALL4 ZFC4 WT (HT-SELEX) turned out to be 2.69 ± 0.205 fold-change vs cycle 0; in experiment [1] it was 2.05 ± 0.113 fold-change vs cycle 0; in experiment [2], 1.81 ± 0.145 fold-change vs cycle 0.

In the case of AGCTAC, the binding signal in the experiment with SALL4 ZFC4 WT (HT-SELEX) is 0.674 ± 0.0463 fold-change vs cycle 0; in experiment [1], 0.7802 ± 0.0018 fold-change vs cycle 0; in experiment [2], 0.874 ± 0.026 fold-change vs cycle 0.

Turning to AACGAT, the figures for the binding signal (with SALL4 ZFC4 WT (HT-SELEX); in experiment [1]; in experiment [2]) were 1.21 ± 0.0566 fold-change vs cycle 0, 1.27 ± 0.0691 fold-change vs cycle 0 and 1.23 ± 0.0814 fold-change vs cycle 0, respectively.

Take AAGCCA: the binding signal worked out at 0.541 ± 0.0136 fold-change vs cycle 0 with SALL4 ZFC4 WT (HT-SELEX), 0.628 ± 0.0233 fold-change vs cycle 0 in experiment [1] and 0.751 ± 0.0535 fold-change vs cycle 0 in experiment [2].

As for TGATCA, the binding signal with SALL4 ZFC4 WT (HT-SELEX) is 1.35 ± 0.0953 fold-change vs cycle 0; in experiment [1], 1.5 ± 0.0834 fold-change vs cycle 0; in experiment [2], 1.47 ± 0.128 fold-change vs cycle 0.
